We go through one compound from ChEMBL document CHEMBL2218924, “A broad activity screen in support of a chemogenomic map for kinase signalling research and drug discovery” (Biochem J, 2013).

SMILES strings stand for the structures.

For assay [1], the target named is T1, Serine/threonine-protein kinase TBK1 (Homo sapiens) (UniProt Q9UHD2).
T1 sequence (whole entry): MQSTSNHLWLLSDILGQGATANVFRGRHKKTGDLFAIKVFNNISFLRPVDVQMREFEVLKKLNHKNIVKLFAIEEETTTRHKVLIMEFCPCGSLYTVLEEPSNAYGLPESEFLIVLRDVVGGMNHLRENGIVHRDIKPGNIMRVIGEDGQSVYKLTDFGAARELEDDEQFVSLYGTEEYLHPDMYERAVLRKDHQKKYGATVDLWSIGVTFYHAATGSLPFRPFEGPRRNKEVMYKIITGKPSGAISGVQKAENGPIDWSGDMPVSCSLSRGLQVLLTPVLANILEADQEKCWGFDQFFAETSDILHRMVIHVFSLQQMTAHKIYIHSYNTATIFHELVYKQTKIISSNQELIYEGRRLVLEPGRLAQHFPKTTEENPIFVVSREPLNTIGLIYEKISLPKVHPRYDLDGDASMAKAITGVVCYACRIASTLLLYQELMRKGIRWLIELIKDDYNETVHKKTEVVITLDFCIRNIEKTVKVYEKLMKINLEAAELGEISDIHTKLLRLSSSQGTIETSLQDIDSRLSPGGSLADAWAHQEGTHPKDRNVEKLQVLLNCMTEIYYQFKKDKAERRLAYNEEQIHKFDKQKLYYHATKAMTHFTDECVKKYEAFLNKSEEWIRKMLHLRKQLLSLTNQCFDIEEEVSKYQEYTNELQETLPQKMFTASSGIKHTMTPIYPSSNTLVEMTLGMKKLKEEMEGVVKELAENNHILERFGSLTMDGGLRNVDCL
The conditions noted are these: at 10 µM.

The target of assay [2] is T2, TGF-beta receptor type-1 (Homo sapiens) (UniProt P36897).
T2 sequence (whole entry): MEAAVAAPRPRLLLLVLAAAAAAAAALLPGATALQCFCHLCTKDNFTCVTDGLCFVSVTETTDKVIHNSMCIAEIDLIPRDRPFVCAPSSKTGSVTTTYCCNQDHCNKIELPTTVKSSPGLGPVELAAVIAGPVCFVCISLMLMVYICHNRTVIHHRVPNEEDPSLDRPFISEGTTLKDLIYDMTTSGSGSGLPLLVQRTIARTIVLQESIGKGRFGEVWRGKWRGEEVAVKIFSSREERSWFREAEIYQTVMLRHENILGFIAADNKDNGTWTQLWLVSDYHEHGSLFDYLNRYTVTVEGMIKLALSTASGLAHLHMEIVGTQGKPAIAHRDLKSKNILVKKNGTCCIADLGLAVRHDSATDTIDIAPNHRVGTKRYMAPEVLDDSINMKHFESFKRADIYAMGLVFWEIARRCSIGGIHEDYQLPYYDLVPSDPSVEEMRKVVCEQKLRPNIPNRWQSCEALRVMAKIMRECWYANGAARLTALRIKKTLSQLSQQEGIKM
Particulars: at 1 µM.

For assay [3], the target named is T2, TGF-beta receptor type-1 (Homo sapiens). Particulars: at 10 µM.
Assay [4] addresses Insulin-like growth factor 1 receptor (Homo sapiens) (UniProt P08069). Particulars: at 1 µM.
The target is the same in assay [5]. Particulars: at 10 µM.
In assay [6] the target is T3, Inhibitor of nuclear factor kappa-B kinase subunit alpha (Homo sapiens) (UniProt O15111).
T3 sequence (whole entry): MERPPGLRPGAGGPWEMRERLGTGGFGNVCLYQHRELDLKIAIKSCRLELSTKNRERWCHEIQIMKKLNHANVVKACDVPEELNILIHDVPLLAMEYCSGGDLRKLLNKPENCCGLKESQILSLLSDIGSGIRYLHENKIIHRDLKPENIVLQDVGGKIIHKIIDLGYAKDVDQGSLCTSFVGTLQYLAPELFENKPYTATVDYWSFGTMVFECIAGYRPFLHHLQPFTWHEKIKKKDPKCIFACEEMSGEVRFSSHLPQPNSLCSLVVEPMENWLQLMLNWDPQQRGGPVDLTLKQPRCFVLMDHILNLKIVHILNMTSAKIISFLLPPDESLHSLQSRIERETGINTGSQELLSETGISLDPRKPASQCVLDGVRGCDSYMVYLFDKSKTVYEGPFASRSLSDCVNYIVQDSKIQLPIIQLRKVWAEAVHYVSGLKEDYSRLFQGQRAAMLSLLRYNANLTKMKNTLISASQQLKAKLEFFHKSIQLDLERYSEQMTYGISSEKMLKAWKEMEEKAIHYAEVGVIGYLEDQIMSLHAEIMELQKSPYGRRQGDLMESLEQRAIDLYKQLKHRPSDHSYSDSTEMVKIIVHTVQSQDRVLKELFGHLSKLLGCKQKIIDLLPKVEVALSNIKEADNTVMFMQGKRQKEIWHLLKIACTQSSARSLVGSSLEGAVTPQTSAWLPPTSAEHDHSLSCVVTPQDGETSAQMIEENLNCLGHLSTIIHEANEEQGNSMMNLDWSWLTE
The conditions noted are these: at 1 µM.

In assay [7] the target is T3, Inhibitor of nuclear factor kappa-B kinase subunit alpha (Homo sapiens). The conditions noted are these: at 10 µM.
The target in assay [8] is T4, Inhibitor of nuclear factor kappa-B kinase subunit beta (Homo sapiens) (UniProt O14920).
T4 sequence (whole entry): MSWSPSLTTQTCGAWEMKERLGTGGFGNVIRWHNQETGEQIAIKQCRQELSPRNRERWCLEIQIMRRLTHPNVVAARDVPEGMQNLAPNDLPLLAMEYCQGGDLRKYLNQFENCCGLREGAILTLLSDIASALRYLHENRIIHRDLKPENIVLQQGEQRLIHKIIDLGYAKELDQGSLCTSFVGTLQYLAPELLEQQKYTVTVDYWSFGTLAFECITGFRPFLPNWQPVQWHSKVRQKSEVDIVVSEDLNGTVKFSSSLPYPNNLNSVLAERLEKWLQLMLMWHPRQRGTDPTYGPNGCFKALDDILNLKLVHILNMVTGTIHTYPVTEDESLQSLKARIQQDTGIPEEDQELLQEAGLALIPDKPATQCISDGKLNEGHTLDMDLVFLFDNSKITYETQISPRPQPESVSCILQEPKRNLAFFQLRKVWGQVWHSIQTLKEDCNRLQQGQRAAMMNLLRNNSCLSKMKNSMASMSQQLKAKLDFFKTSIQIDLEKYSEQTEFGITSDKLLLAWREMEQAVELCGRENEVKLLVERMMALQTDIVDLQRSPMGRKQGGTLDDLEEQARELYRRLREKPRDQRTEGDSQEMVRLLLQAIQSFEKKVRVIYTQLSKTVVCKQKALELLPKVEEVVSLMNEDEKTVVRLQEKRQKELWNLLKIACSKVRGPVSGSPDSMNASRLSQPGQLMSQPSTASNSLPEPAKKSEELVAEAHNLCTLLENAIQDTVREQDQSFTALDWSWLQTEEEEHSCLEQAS
The conditions noted are these: at 1 µM.

Assay [9] has as its target T4, Inhibitor of nuclear factor kappa-B kinase subunit beta (Homo sapiens). The conditions noted are these: at 10 µM.
The target of assay [10] is Insulin receptor (Homo sapiens) (UniProt P06213). The conditions noted are these: at 1 µM.
Chain of Insulin receptor (Homo sapiens) (P06213 28-758 limits assumed): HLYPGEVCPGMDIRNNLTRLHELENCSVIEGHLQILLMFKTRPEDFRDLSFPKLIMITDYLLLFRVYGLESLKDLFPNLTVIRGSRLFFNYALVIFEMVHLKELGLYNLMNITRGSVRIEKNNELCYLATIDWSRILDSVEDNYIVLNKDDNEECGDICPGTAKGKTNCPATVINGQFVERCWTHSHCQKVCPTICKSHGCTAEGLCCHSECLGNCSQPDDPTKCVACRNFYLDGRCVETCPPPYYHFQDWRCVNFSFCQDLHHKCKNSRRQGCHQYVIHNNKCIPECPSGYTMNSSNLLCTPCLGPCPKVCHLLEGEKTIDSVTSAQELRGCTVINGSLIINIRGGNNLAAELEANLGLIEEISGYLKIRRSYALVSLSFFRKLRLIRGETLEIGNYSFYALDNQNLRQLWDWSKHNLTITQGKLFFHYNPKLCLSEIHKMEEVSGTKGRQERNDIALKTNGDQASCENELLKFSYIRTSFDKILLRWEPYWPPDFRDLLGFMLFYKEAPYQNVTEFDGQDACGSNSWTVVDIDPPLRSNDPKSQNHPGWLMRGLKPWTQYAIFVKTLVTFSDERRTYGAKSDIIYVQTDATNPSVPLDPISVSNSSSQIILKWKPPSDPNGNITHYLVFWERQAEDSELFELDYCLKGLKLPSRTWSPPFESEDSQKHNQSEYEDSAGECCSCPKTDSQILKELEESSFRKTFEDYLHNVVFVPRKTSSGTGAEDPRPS
Chain of Insulin receptor (Homo sapiens) (P06213 763-1382 limits assumed): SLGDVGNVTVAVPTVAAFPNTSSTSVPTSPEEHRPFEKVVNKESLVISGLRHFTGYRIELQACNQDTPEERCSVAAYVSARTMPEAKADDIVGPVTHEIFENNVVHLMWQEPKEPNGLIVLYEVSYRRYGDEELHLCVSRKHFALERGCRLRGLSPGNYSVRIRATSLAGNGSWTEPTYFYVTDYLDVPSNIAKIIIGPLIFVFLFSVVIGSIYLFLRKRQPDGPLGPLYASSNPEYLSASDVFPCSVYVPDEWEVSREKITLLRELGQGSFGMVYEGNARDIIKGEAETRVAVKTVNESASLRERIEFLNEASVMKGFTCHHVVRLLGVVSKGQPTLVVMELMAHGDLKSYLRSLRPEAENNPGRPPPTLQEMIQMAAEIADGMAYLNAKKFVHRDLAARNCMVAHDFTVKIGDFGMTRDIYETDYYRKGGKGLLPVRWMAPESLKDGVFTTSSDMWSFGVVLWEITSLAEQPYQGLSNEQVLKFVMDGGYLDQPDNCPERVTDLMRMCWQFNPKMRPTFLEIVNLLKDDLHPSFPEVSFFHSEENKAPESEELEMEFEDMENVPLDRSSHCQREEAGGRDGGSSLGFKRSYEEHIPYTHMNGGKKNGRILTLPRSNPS

Chain of Insulin-like growth factor 1 receptor (Homo sapiens) (P08069 31-736 limits assumed): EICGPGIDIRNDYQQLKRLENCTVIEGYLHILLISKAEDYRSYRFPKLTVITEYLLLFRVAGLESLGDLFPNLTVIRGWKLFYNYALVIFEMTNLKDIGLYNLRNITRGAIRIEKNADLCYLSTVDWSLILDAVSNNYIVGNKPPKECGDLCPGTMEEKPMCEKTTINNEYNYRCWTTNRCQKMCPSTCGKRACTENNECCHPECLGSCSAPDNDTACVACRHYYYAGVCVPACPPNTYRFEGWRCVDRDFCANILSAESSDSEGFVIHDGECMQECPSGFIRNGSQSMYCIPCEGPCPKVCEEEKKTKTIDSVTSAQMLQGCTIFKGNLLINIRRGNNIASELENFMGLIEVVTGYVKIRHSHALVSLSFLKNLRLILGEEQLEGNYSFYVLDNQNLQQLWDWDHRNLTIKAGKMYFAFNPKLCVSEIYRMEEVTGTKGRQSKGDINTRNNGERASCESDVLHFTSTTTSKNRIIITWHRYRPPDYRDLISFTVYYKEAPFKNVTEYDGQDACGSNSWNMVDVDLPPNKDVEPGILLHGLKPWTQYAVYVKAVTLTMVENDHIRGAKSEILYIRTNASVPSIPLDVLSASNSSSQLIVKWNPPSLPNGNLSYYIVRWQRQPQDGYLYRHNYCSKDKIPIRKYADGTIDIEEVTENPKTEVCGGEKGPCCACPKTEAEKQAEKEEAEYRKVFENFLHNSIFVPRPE
Chain of Insulin-like growth factor 1 receptor (Homo sapiens) (P08069 741-1367 limits assumed): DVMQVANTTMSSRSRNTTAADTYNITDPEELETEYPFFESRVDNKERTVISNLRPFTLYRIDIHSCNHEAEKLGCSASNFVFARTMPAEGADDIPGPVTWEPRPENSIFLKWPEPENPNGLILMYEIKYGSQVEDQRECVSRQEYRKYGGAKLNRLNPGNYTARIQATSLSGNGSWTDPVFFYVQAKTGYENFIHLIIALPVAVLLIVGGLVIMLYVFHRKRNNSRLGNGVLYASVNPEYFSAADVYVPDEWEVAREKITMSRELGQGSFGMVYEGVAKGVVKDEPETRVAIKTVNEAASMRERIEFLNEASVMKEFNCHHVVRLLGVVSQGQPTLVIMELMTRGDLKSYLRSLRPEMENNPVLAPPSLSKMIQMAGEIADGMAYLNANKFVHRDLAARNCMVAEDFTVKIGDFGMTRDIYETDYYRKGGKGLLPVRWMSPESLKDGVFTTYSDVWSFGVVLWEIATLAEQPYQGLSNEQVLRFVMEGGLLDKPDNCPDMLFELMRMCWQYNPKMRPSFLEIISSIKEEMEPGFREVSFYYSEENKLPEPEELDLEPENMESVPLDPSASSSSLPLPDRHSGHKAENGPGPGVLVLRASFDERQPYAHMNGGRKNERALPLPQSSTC

As a reminder, the residual activity is the signal under treatment as a percentage of the control signal. Turning to `Cn1nc2c3c(cccc31)C(=O)c1ccccc1-2`, the residual activity was found to be 55% in [1]; 85% in assay [2]; 76% in [3]; 89% in assay [4]; 99% in [5]; 110% in assay [6]. Besides, the residual activity came to 82% in [7], 100% in assay [8], 87% in assay [9] and 94% in assay [10].
